Screening results from PubChem BioAssay.
Compounds with a hit are over-represented: about 0.9% of the library has one in this group of screens.
CDC25B CDK2 inh: human CDC25B-CDK2/CyclinA binding inhibition | P30305+P24941 | HTRF CDC25B-CDK2/CyclinA binding, anti-His/anti-Flag; active compounds read high | z-score (test concentration not listed) | 0.72% of 94,000 active | AID 1259370; in the data active = z-score above about 3.2
TAR Tat displ: HIV-1 TAR-Tat binding disruption | 0.6% of 100,000 active | HIV-1 TAR RNA, Tat peptide displacement FRET; active compounds read high | z-score (no concentration beside the values) | AID 1259389; active = z-score of 3 or more in at least 2 runs
* marks the source's active call; other numbers are inactive results; x = no result shown.

SMILES	CDC25B CDK2 inh	TAR Tat displ
COc1cc(C2CC(c3c(O)n(C)c(=O)n(C)c3=O)=Nc3ccccc3S2)ccc1O (centres undefined)	-1.7	1.2
COc1ccccc1/C=C/c1nc(C#N)c(N2CCCCC2)o1	-1.5	-0.87
O=C(CC(=O)N1CCN(C2CCCCC2)CC1)Nc1ccc2nc3n(c(=O)c2c1)CCCCC3	-1.2	2.9
COc1cc2c(cc1OC)C1=C(C#N)CN(c3ccc(C)c(C)c3)CN1CC2	15*	0.35
COc1ccccc1/C=C/c1nn2c(Cc3ccccc3)nnc2s1	0.3	2.5
O=S(=O)(c1ccc2ccccc2c1)N1CCN(Cc2ccc3c(c2)OCO3)CC1	-0.97	9*
CCN(CC)C(=O)c1oc2ccccc2c1NC(=O)c1ccc2c(c1)OCO2	x	7*
O=C1c2cccc(O)c2C(=O)c2c(O)cc(CO)cc21	x	6.2*
COC(=O)C1=C(N)Oc2ccccc2C1C(C#N)C#N (centres undefined)	19*	x
COCCOC(=O)c1c(C)oc2ccc(NS(=O)(=O)c3cc(C)ccc3C)cc12	-3.5	x
O=C1COc2cc(-c3c(N4CCCC4)c(=O)c3=O)ccc2N1	x	11*
O=C1NN=C2C3CC4=NNC(=O)C4C(C3)CC12 (centres undefined)	-1.5	x
COc1cccc(C2CC(=O)N3CN(Cc4ccco4)CSC3=C2C#N)c1 (centres undefined)	15*	-0.78
CCOc1ccc(N2C(=O)c3cccnc3C2Nc2cc(OC)cc(OC)c2)cc1 (centres undefined)	0.68	1.4
O=S(=O)(c1cccc2nsnc12)N1CCCC1c1ccc(F)cc1 (centres undefined)	0.43	0.57
CCc1cccc2c1N[C@@H](c1ccc(C(=O)O)cc1)[C@H]1CC=C[C@@H]21	-0.09	x
Cc1cc(C)cc(N2C(=O)c3cc4occc4n3CC2(C)C(=O)NC2CCC(C)CC2)c1 (centres undefined)	x	12*
Cc1nc(N2CCCC(C(=O)NC3CC3)C2)c2c(C)noc2n1 (centres undefined)	x	11*
CC(=O)N1N=C(c2[nH]c3ccc(Br)cc3c2C)OC1c1ccccc1 (centres undefined)	x	2.6
COc1ccc(-c2onc(C)c2C)cc1S(=O)(=O)Nc1ccc2c(c1)OCO2	x	0.22
CC12CCOC1(C)N(Cc1ccccc1)c1ccccc12 (centres undefined)	-3.1	x
CCc1nn2c(=O)cc(COc3ccc(C)c(C)c3)nc2s1	-1.5	0.78
Cc1ccc(C2NC(CC(C)C)(C(=O)O)C3C(=O)N(c4ccc(F)cc4)C(=O)C23)cc1 (centres undefined)	0.78	x
O=C(O)CSCC(=O)NC1CCN(Cc2c(F)cccc2Cl)CC1	-1.2	x
C[C@H]1[C@H](C)CC[C@]2(CO)CC[C@]3(C)C(=CCC4[C@@]5(C)CC[C@H](O)C(C)(C)C5CC[C@]43C)[C@H]12 (some centres undefined)	x	0.77
SMILES	CDC25B CDK2 inh	TAR Tat displ
CC(C)CC(=O)N1CCC(c2nc3ccccc3o2)CC1	-0.95	0.71
O=C(/C=C/c1ccccc1)Nc1ccc2c(c1)C(=O)c1ccccc1C2=O	-4.1	x
CN1/C(=C\c2cc[n+](C)cc2)Sc2ccccc21	0.14	7.5*
Nc1ccc2nc(SCC(=O)Nc3ccc4nc(SCC(=O)NC5CC5)sc4c3)sc2c1	19*	x
CN(CC1CCCO1)S(=O)(=O)c1ccc(C(=O)Nc2sc3c(c2C(N)=O)CCC3)cc1 (centres undefined)	x	7.6*
O=C1c2ccccc2-c2onc3c(N4CCCC4)cc(NCCO)c1c23	-1.1	-5.9
COC(=O)C1=C(C)NC(C)=C(C(=O)OC2CCCN(Cc3ccccc3)C2)C1c1cccc([N+](=O)[O-])c1 (centres undefined)	-0.26	x
CC1(C)CC(=O)C2=C(C1)NC1=C(C(=O)c3ccccc31)C2c1cccs1 (centres undefined)	-0.39	0.71
O=C(Nc1ccc(F)cc1F)Nc1c[nH]c(=O)[nH]c1=O	x	2.2
CC1(C)N([O-])C2=C(c3ccccc3C2=O)[N+](=O)C1(C)C	17*	x
CC(C)n1cnc2cc(NCc3ccco3)ccc21	7.8*	0.19
O=C(c1ccc2c(c1)OCO2)N1CCc2[nH]nc(-c3ccccc3)c2C1	x	1.6
C=CCSCC=C	x	15*
Oc1ccc2ncccc2c1C(Nc1ccccn1)c1ccc(Cl)cc1 (centres undefined)	2.6	2.1
CCC(C(=O)NC(C)c1ccccc1)n1nc(C)n2c(cc3sccc32)c1=O (centres undefined)	-0.2	-1.7
COC(=O)c1ccc2[nH]c3c(c2c1)CCCC3	-3	x
CC1=NN(c2nc(-c3ccc(Br)cc3)cs2)C(=O)/C1=C\c1ccc2c(c1)OCO2	21*	x
Cc1scc(CCNC(=O)Nc2ccc3c(c2)OCCO3)c1C	x	-0.24
N[C@@H](Cc1ccc([N+](=O)[O-])cc1)C(=O)O	-1.5	x
O=C(CSCC(=O)Nc1cccc(C(F)(F)F)c1)Nc1ccccc1	-1.5	x
COC(=O)c1cc(NC(=O)c2ccc3ccccc3c2)cc(C(=O)OC)c1	-2	x
CCN(CC)c1ccc(NC(=O)CCc2c(C)nc3c4c(C)cc(C)nc4nn3c2C)c(C)c1	-0.09	6.4*
COC(=O)Cc1ccc2oc3cc(OC)ccc3c(=O)c2c1	-1.6	x
Cc1ccc2c(C)nc(Nc3nc4c(c(=O)[nH]3)CCC4)nc2c1	10*	x
Cc1ccc(C2CC(=O)N3CN(CCC(C)C)CSC3=C2C#N)cc1 (centres undefined)	5.2*	-2.1
SMILES	CDC25B CDK2 inh	TAR Tat displ
CN(C(=O)C1CCCN1S(=O)(=O)c1ccc2c(c1)n(C)c(=O)c(=O)n2C)C1CCCCC1 (centres undefined)	-0.46	-1.1
CC(=O)Nc1ncc2c(n1)CC(c1ccco1)CC2=O (centres undefined)	3	-0.17
Cc1ccc2cc(NC(=O)c3ccc(C(F)(F)F)nc3C)ccc2n1	-2.1	x
Cc1cc(=O)nc2c3ccccc3n(CC(=O)N3CCN(c4ccccc4)CC3)n12	-1.2	0.95
Cc1nn(-c2ccc(Br)cc2)cc1-c1noc(C(=O)NCC2CCCO2)n1 (centres undefined)	x	-0.26
CC1O[P+]2(OC1C)OC(C)C(C)O2 (centres undefined)	5.2*	x
CC(=O)Nc1nc2c(s1)Cc1ccccc1-2	18*	x
CN1CCSc2ccc(C(=O)O)cc21	-1.8	x
COCCNc1cc(N2CCCC2)c2noc3c2c1C(=O)c1ccccc1-3	-2.1	-1.2
Cc1oc(C(C)(C)C)cc1C(=O)/C(C#N)=C/Nc1ccccc1	0.26	x
CCOC(=O)c1ccc(N2CSC3=C(C#N)C(c4ccc(C)cc4)CC(=O)N3C2)cc1 (centres undefined)	6.1*	-1.6
CC(C)CC(NC(=O)C1CCC(C)CC1)C(=O)NC1CCCC(C)C1C (centres undefined)	0.1	-2.4
O=C(Nc1ccc(O)cc1)c1cccc(-n2cnnc2)n1	x	12*
Cc1ccc2nc(-c3ccc(C)c(NC(=O)c4ccc([N+](=O)[O-])o4)c3)oc2c1	0.76	-1.6
